Mtb FBA inh = Mtb fructose-bisphosphate aldolase inhibition; P9WQA3; purified M. tuberculosis FBA, fluorescence read-out; inhibition, % at 1 µM; 360,000 tested, 2.3% active;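 further: 0% = vehicle and 100% = reference inhibitor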
Target sequence (P9WQA3 whole entry, looked up): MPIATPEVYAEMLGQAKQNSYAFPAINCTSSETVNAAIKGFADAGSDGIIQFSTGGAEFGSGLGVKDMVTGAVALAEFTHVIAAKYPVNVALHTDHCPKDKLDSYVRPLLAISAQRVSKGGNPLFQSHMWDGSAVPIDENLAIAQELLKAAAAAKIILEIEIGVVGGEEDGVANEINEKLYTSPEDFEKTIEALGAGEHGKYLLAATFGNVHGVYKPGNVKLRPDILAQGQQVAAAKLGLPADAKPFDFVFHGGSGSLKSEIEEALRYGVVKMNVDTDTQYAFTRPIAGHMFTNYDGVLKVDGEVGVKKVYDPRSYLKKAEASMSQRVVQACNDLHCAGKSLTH
Mtb bLac sens = beta-lactam sensitization of Mtb H37Rv; inhibition, % at 25 µM; 330,000 tested, 0.27% active; M. tuberculosis H37Rv growth with meropenem, percent inhibition; AID 434955; call rule not given here;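 further: growth measured after seven days incubation then overnight dye step; 0% = bacteria only wells and 100% = bacteria with antibiotic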
Rv3671c inh = inhibits the M. tuberculosis serine protease Rv3671c; P9WHR9; inhibition, % at 5.96 µM; 320,000 tested, 0.048% active; AID 2606; in the data active means inhibition above about 38%;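 further: extracellular domain of Rv3671c used as enzyme; 0% = enzyme with DMSO and 100% = no enzyme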
GDH-TPI counter-1 = GDH-TPI coupled enzyme inhibition counter-screen. GDH-TPI coupled enzyme counterscreen, NADH absorbance. inhibition, % at 4.8 µM. 360,000 tested, 1.2% active. AID 588335; in the data active means inhibition above about 30%;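 further: 0% = DMSO wells and 100% = wells lacking the enzyme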
UGM FP inh = inhibitors of M. tuberculosis UDP-galactopyranose mutase. purified UGM, fluorescence polarization probe displacement. inhibition, % at 10 µM. 320,000 tested, 0.06% active. AID 504406; in the data active means inhibition above about 10%, passing the limit was not always enough
Mtb FBA confirm = confirmation of M. tuberculosis fructose-bisphosphate aldolase inhibitors. shares compounds with Mtb FBA inh. inhibition, % at 1 µM. 5,600 tested, 78% active. purified M. tuberculosis FBA, fluorescence read-out;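 further: 0% = vehicle wells and 100% = reference inhibitor wells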
GDH-TPI counter-2 = counter-screen for M. tuberculosis FBA inhibitors: GDH-TPI coupled enzyme inhibition. shares compounds with Mtb FBA inh. GDH-TPI coupled enzyme counterscreen, fluorescence. inhibition, % at 1 µM. 5,600 tested, 81% active. AID 652141; in the data active means inhibition above about 10%
Numbers without * were called inactive. Compounds with a hit are over-represented: about 3.5% of the library has one in this group of screens. Unless noted, no stated cut-off is given here; in the data, active means inhibition above about 27%; inactive means the rest.

What do the screens show for `Nc1c(S(=O)(=O)c2ccccc2)c2nc3ccccc3nc2n1CCN1CCOCC1`?
Mtb FBA inh: 47*; Mtb bLac sens: -10; Rv3671c inh: -1; GDH-TPI counter-1: 15; UGM FP inh: 2; Mtb FBA confirm: 70*; GDH-TPI counter-2: 55*

How did Cc1ccc2oc(-c3cccc(NC(=O)C4CCCO4)c3)nc2c1 (stereo not given) do in these assays?
Mtb FBA inh: 51*; Mtb bLac sens: 17; Rv3671c inh: 5; GDH-TPI counter-1: 9; UGM FP inh: -1; Mtb FBA confirm: 120*; GDH-TPI counter-2: 98*

What do the screens show for `c1ccc2nc3[nH]cnc3nc2c1`?
Mtb FBA inh: 42*; Mtb bLac sens: -1; Rv3671c inh: -1; GDH-TPI counter-1: 21; UGM FP inh: 3; Mtb FBA confirm: 154*; GDH-TPI counter-2: 101*

How did c1csc(Cn2c(-c3cccs3)nc3ccccc32)c1 do in these assays?
Mtb FBA inh: 63*; Mtb bLac sens: 6; Rv3671c inh: 5; GDH-TPI counter-1: 34*; UGM FP inh: 1; Mtb FBA confirm: 25; GDH-TPI counter-2: 28*

What do the screens show for `O=c1c(-c2ccc(Cl)cc2)coc2c(CN3CCOCC3)c(O)ccc12`?
Mtb FBA inh: 30*; Mtb bLac sens: 2; Rv3671c inh: -4; GDH-TPI counter-1: 25; UGM FP inh: 4; Mtb FBA confirm: 30*; GDH-TPI counter-2: 19*

How did Cc1cc2oc(=O)cc(CN3CCOCC3)c2cc1C do in these assays?
Mtb FBA inh: -3; Mtb bLac sens: -4; Rv3671c inh: 1; GDH-TPI counter-1: 18; UGM FP inh: -2

Results for CCc1ccc(-c2ccc(C(=O)O)c(C)n2)cc1 ?
Mtb FBA inh: 5; Mtb bLac sens: 0; Rv3671c inh: 1; GDH-TPI counter-1: 11; UGM FP inh: 1

How did CCCCCn1c(N)c(C#N)c2nc3ccccc3nc21 do in these assays?
Mtb FBA inh: 111*; Mtb bLac sens: 0; Rv3671c inh: -16; GDH-TPI counter-1: 21; UGM FP inh: 0; Mtb FBA confirm: -3; GDH-TPI counter-2: -5

What do the screens show for `O=C(Nc1ccn(CCCNCc2cccc3ccccc23)c(=O)n1)OCc1ccccc1`?
Mtb FBA inh: -1; GDH-TPI counter-1: -3

How did CCCNC(=O)C1(C)CCCN(C(=O)c2ccc(C)c(F)c2)C1 (stereo not given) do in these assays?
Mtb FBA inh: -2; GDH-TPI counter-1: -4

How did O=C(Nc1ncc(Cc2ccccc2)s1)C1=NCCN1 do in these assays?
Mtb FBA inh: 65*; Mtb bLac sens: 96; Rv3671c inh: 1; GDH-TPI counter-1: 9; UGM FP inh: -2; Mtb FBA confirm: 93*; GDH-TPI counter-2: 77*

How did CC1CN(C/C(=N\O)C23CC4CC(CC(C4)C2)C3)CC(C)O1 (stereo not given) do in these assays?
Mtb FBA inh: 4; Mtb bLac sens: 9; GDH-TPI counter-1: -3; UGM FP inh: -2

What do the screens show for `O=C(COc1ccc2c(c1)oc(=O)c1ccccc12)NCCN1CCOCC1`?
Mtb FBA inh: 91*; Mtb bLac sens: 0; Rv3671c inh: 1; GDH-TPI counter-1: 5; UGM FP inh: 4; Mtb FBA confirm: 128*; GDH-TPI counter-2: 105*

Results for CC(=O)Nc1ccc(NC(=O)c2c(-c3ccccc3Cl)noc2C)cc1 ?
Mtb FBA inh: 0; Mtb bLac sens: 1; Rv3671c inh: -1; GDH-TPI counter-1: -7; UGM FP inh: -2

How did Nc1nc(N)c2cc(Sc3cccc(C(F)(F)F)c3)ccc2n1 do in these assays?
Mtb FBA inh: 52*; GDH-TPI counter-1: 7; Mtb FBA confirm: active; GDH-TPI counter-2: 177*

How did COc1ccc(CN(C)C(=O)CNC(=O)c2cccs2)c(OC)c1 do in these assays?
Mtb FBA inh: -3; Mtb bLac sens: -3; Rv3671c inh: -9; GDH-TPI counter-1: -2; UGM FP inh: -2

Screening results as filed in PubChem BioAssay.
